# Results published in PubChem BioAssay (NCATS).
# Values joined by “and” are separate entries in the source; they are usually repeats but may differ in a detail not shown here. Identical values can stand only once. Values without a mark were called inactive. Results filed as inconclusive are left out. A call without a number means that no potency is given here. A structure can be active in one record and inactive in another. Active and inactive are the calls of the source. Calls follow the shape of the dose curve; as a rule, active = well fitted curve in the direction sought with a large enough effect; inconclusive = small, poorly fitted or top-dose-only effect, or another doubt; inactive = no such curve, though single readings can be large; an effect the other way counts as inactive or inconclusive.
# Tests used:
# [1] = test system: Zika virus NS2B-NS3 protease (linked construct); assay: Primary screen NINDS Rhodamine qHTS for Zika virus inhibitors (AID 1347160); also: nearly all actives have a fitted effect of over 55% in size; also: potency is read from the fitted curve at half-maximal effect
# In short: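 In 10 mM Tris-HCl pH 8.0 containing 0.01% Tween 20, linked NS2B-NS3 protease (25 nM final) is exposed to test compounds for 15 min. Cleavage of 1.5 microM Rhodamine110 substrate is tracked by fluorescence over 15 min.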
# [2] = biological target: Calcium and integrin-binding protein 1 (Homo sapiens) (UniProt Q99828); assay: Primary qHTS for Identification of Calcium Integrin Binding Protein 1 (CIB1) Competitor (AID 1508620);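 also: GST tagged CIB1 binding a fluorescein labelled alphaIIb integrin peptide tracer; top concentration of the series differs between compounds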
# Chain of Calcium and integrin-binding protein 1 (Homo sapiens) (Q99828 whole entry, looked up): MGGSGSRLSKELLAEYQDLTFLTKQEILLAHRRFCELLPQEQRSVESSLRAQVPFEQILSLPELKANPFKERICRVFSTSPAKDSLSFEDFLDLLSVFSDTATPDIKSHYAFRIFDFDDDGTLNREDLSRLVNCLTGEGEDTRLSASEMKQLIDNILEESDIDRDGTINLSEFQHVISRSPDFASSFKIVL
# In short: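 CIB1-GST (1 uM final) and compound incubated 15 min at room temperature before adding FITC-alphaIIb peptide tracer (100 nM final). Competition for binding read by fluorescence polarization (ex 480, em 540) after another 15 min at room temperature.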
# [3] = biological target: Glutathione peroxidase 1 (Homo sapiens) (UniProt P07203); assay: Primary qHTS Assay for Inhibitors of Recombinant Selenoprotein Glutathione Peroxidase 1 (GPX1) (AID 1845191); also: nearly all actives have a fitted effect of over 65% in size
# Chain of Glutathione peroxidase 1 (Homo sapiens) (P07203 whole entry, looked up): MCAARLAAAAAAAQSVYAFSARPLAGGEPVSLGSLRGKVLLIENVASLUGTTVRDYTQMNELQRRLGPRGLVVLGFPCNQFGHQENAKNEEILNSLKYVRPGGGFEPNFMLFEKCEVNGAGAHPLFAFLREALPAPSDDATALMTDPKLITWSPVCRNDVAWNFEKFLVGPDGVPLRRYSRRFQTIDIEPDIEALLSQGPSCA
# In short: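 10 nM GPX1 + cpd, 30 min RT; start w/ 1 mM GSH, 0.5 mM cumene hydroperoxide, 0.5 mM NADPH, 100 nM GR, 0.01% BSA; buffer 50 mM Tris-HCl pH 7.5, 2 mM EDTA, 150 mM NaCl; Fl 340/450, 0 & 15 min.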
# [4] = biological target: Phospholipid hydroperoxide glutathione peroxidase GPX4 (Homo sapiens) (UniProt P36969); assay: Primary qHTS Assay for Inhibitors of Recombinant Selenoprotein Glutathione Peroxidase 4 (GPX4) (AID 1845192); conditions: outcome: dose series up to 50 µM unless noted; also: nearly all actives have a fitted effect of over 65% in size
# Chain of Phospholipid hydroperoxide glutathione peroxidase GPX4 (Homo sapiens) (P36969 whole entry, looked up): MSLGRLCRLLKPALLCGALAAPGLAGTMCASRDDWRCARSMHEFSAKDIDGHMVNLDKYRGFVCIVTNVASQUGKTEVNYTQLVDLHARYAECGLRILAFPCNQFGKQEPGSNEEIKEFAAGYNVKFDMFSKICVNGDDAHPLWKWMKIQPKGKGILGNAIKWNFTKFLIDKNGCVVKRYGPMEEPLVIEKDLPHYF
# In short: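 NADPH consumption, followed by fluorescence at 340/450 nm between 0 and 15 min, reports GPX4 activity via coupled glutathione reductase (100 nM). Enzyme 200 nM was pre-exposed to compound 30 min; 0.5 mM cumene hydroperoxide and 1 mM GSH served as substrates.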
# [5] = biological target: Luciferin 4-monooxygenase (Photinus pyralis) (UniProt P08659); assay: Primary firefly luciferase (FLuc) qHTS assay for identification of artifact compounds. (AID 1845220); also: nearly all actives have a fitted effect of over 60% in size
# In short: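 Cell-free, 1536-well qHTS. Buffer pH 7.6 with 0.01% Tween-20 and 0.05% BSA; 10 uM D-luciferin, 10 uM ATP; 10 nM P. pyralis luciferase; luminescence after 5 min.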
# [6] = Primary fluorescence-based thiol-reactive (MSTI) qHTS assay for identification of artifact compounds. (AID 1845221); also: nearly all actives have a fitted effect of over 65% in size; also: potency is read from the fitted curve at half-maximal effect
# In short: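 Compounds were incubated 1 h at room temperature in the dark with the MSTI probe (4 uM) in PBS pH 7.4, 2% DMSO. Signals were normalized between Acetyl-MSTI and MSTI.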
# [7] = test system: Nanoluciferase (engineered Oplophorus gracilirostris luciferase); assay: Primary Nanoluciferase (NLuc) qHTS assay for identification of artifact compounds. (AID 1845222)
# In short: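 Compounds are pinned into diluted (1:55) conditioned medium of NLuc-expressing S16 cells and held 15 min at room temperature protected from light. Nano-Glo substrate follows, and luminescence is read 5 min later.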
# [8] = Primary redox qHTS assay for identification of artifact compounds. (AID 1845223)
# In short: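 Amplex Red (25 uM) and HRP (250 mU/mL) in HBSS, with compounds for 15 min, then 250 uM DTT for 30 min, room temperature, dark. Fluorescence 525/598 nm read; normalized to DMSO and 10 uM DA3003; Hill fit.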
# C33A = assay: Primary qHTS to identify gynecologic anti-cancer compounds using libraries of approved drugs and bioactive compounds (AID 1345084); conditions: Gynecologic cancer cell panel viability, ATPlite luminescence, 48 h; series mostly up to 57.5 µM; also: nearly all actives have a fitted effect of over 55% in size
# In short: (§1)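 Luminescence from the ATPlite ATP-monitoring reagent indicates viable cell number; lower signal means cytotoxicity. Cells received compound 16 h after seeding and were exposed for 48 h across five concentrations.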
# CASKI = assay: as above; conditions: Gynecologic cancer cell panel viability, ATPlite luminescence, 48 h; series mostly up to 57.5 µM
# In short: as §1
# Es-2 = assay: as above; conditions: Gynecologic cancer cell panel viability, ATPlite luminescence, 48 h; series mostly up to 57.5 µM
# In short: as §1
# HeLa = assay: as above; conditions: Gynecologic cancer cell panel viability, ATPlite luminescence, 48 h; series mostly up to 57.5 µM
# In short: as §1
# JEG-3 = assay: as above; conditions: Gynecologic cancer cell panel viability, ATPlite luminescence, 48 h; series mostly up to 57.5 µM
# In short: as §1
# OV90 = assay: as above; conditions: Gynecologic cancer cell panel viability, ATPlite luminescence, 48 h; series mostly up to 57.5 µM
# In short: as §1
# Tov-21-G = assay: as above; conditions: Gynecologic cancer cell panel viability, ATPlite luminescence, 48 h; series mostly up to 57.5 µM
# In short: as §1
# Tov112D = assay: as above; conditions: Gynecologic cancer cell panel viability, ATPlite luminescence, 48 h; series mostly up to 57.5 µM
# In short: as §1
# CAOV3 = assay: as above; conditions: Gynecologic cancer cell panel viability, ATPlite luminescence, 48 h; series mostly up to 57.5 µM
# In short: as §1
# [9] = Primary qHTS for inhibitors of nuclear receptor binding SET domain protein 2 (NSD2) in an RCH-ACV wild type WT cells (2C) (AID 1645877); also: potency is read from the fitted curve at half-maximal effect; nearly all actives have a fitted effect of over 70% in size
# [10] = Primary qHTS for inhibitors of nuclear receptor binding SET domain protein 2 (NSD2) in an isogenic RCH-ACV NSD2 p.E1099K mutant (9B) (AID 1645876); also: nearly all actives have a fitted effect of over 70% in size; also: potency is read from the fitted curve at half-maximal effect
# Hek293T = assay: Primary qHTS to identify gynecologic anti-cancer compounds using libraries of approved drugs and bioactive compounds (AID 1345084); conditions: Gynecologic cancer cell panel viability, ATPlite luminescence, 48 h, control line for the selectivity index; series mostly up to 57.5 µM; also: nearly all actives have a fitted effect of over 55% in size
# In short: as §1
smiles,measurement,setting,value
CC(=O)c1c(OCCN2CCCCC2)c(OCCC(C)c2ccc(F)cc2)c2oc(C)nc2c1C (centres undefined),Potency,[1],inactive
same,outcome,[2],inactive
same,Potency,[3],inactive
same,Potency,[4],inactive
same,Potency,[5],inactive
same,Potency,[6],inactive
same,Potency,[7],inactive
same,Potency,[8],inactive
same,Potency,C33A,inactive
same,Potency,CASKI,inactive
same,Potency,Es-2,inactive
same,Potency,HeLa,inactive
same,Potency,JEG-3,inactive
same,Potency,OV90,inactive
same,Potency,Tov-21-G,inactive
same,Potency,Tov112D,inactive
C=C1CC[C@@H]2[C@](C)(CO)[C@H](O)CC[C@@]2(C)[C@@H]1C/C=C1/C(=O)OC[C@@H]1O,outcome,[2],inactive
same,Potency,[4],inactive
same,Potency,[5],inactive
same,Potency,[6],inactive
same,Potency,[7],inactive
same,Potency,[8],inactive
same,Potency,CAOV3,inactive
same,Potency,Es-2,inactive
same,Potency,HeLa,inactive
same,Potency,JEG-3,inactive
same,Potency,OV90,inactive
CC1CCC2C(C)(C)C(O)CCC2(C)C12Cc1c(O)cc3c(c1O2)CN(C(CCCN=C(N)N)C(=O)O)C3=O (centres undefined),Potency,[1],inactive
same,outcome,[2],inactive
same,Potency,[9],8.93 µM (active)
same,Potency,[3],inactive
same,Potency,[4],inactive
same,Potency,[5],inactive
same,Potency,[6],inactive
same,Potency,[7],inactive
same,Potency,[8],inactive
same,Potency,C33A,inactive
same,Potency,CASKI,inactive
same,Potency,Es-2,inactive
same,Potency,HeLa,inactive
same,Potency,JEG-3,inactive
same,Potency,OV90,inactive
same,Potency,Tov-21-G,inactive
CC(C)N(CCCNC(=O)Nc1ccc(C(C)(C)C)cc1)C[C@H]1O[C@@H](n2cc(Br)c3c(N)ncnc32)[C@H](O)[C@@H]1O,Potency,[1],inactive
same,outcome,[2],inactive
same,Potency,[10],12.9 µM (active) and 16.6 µM (active)
same,Potency,[9],12.9 µM (active) and 14.8 µM (active)
same,Potency,[3],inactive
same,Potency,[4],inactive
same,Potency,[5],inactive
same,Potency,[6],inactive
same,Potency,[7],inactive
same,Potency,C33A,inactive
same,Potency,CAOV3,inactive
same,Potency,CASKI,inactive
same,Potency,Es-2,inactive
same,Potency,HeLa,inactive
same,Potency,Hek293T,inactive
same,Potency,JEG-3,inactive
same,Potency,OV90,inactive
same,Potency,Tov-21-G,inactive
same,Potency,Tov112D,inactive
COCCOCCOc1ccc(C2=N[C@@](C)(C(=O)O)CS2)c(O)c1,outcome,[2],inactive
same,Potency,[9],10.3 µM (active)
same,Potency,[3],inactive
same,Potency,[4],inactive
same,Potency,[5],inactive
same,Potency,[6],0.377 µM (active)
same,Potency,[7],inactive
same,Potency,C33A,inactive
same,Potency,CAOV3,inactive
same,Potency,CASKI,inactive
same,Potency,Es-2,inactive
same,Potency,HeLa,inactive
same,Potency,Hek293T,inactive
same,Potency,JEG-3,inactive
same,Potency,Tov-21-G,inactive
OCC(CO)(CO)NCC(O)Cn1c2ccc(Cl)cc2c2cc(Cl)ccc21 (centres undefined),Potency,[1],inactive
same,outcome,[2],inactive
same,Potency,[10],20.5 µM (active)
same,Potency,[9],20.5 µM (active)
same,Potency,[3],inactive
same,Potency,[4],inactive
same,Potency,[5],inactive
same,Potency,[6],inactive
same,Potency,[7],inactive
same,Potency,C33A,inactive
same,Potency,CAOV3,inactive
same,Potency,CASKI,inactive
same,Potency,Es-2,inactive
same,Potency,HeLa,inactive
same,Potency,Hek293T,inactive
same,Potency,JEG-3,inactive
same,Potency,OV90,inactive
same,Potency,Tov-21-G,inactive
same,Potency,Tov112D,inactive
COc1ccc2c(c1)C[C@H](C(=O)Nc1ccc(-c3cn[nH]c3)cc1OCCN(C)C)CO2,Potency,[1],inactive
same,outcome,[2],inactive
same,Potency,[10],0.291 µM (active)
same,Potency,[9],0.164 µM (active)
same,Potency,[3],inactive
same,Potency,[4],inactive
same,Potency,[5],inactive
same,Potency,[6],inactive
same,Potency,[7],inactive
same,Potency,[8],inactive
same,Potency,C33A,inactive
same,Potency,CAOV3,inactive
same,Potency,CASKI,inactive
same,Potency,Es-2,inactive
same,Potency,Hek293T,inactive
same,Potency,JEG-3,inactive
same,Potency,OV90,inactive
same,Potency,Tov-21-G,inactive
same,Potency,Tov112D,inactive
CC1CCN(c2cc(NC(=O)c3ccccc3)ncn2)CC1,Potency,[1],inactive
same,outcome,[2],inactive
same,Potency,[3],inactive
same,Potency,[4],inactive
same,Potency,[5],inactive
same,Potency,[6],inactive
same,Potency,[7],inactive
same,Potency,[8],inactive
same,Potency,C33A,inactive
same,Potency,CAOV3,inactive
same,Potency,CASKI,inactive
same,Potency,Es-2,inactive
same,Potency,HeLa,inactive
same,Potency,Hek293T,inactive
same,Potency,JEG-3,inactive
same,Potency,OV90,inactive
same,Potency,Tov-21-G,inactive
same,Potency,Tov112D,inactive
CC1CCC(n2c3cnccc3c3cnc(Nc4ccc5c(n4)CCN(C(=O)CO)C5)nc32)CC1 (centres undefined),Potency,[1],inactive
same,outcome,[2],inactive
same,Potency,[10],2.59 µM (active)
same,"activity change, negative = viability loss",[10],-24.3% [at 9.23 µM]
same,Potency,[9],2.31 µM (active)
same,Potency,[3],inactive
same,Potency,[4],inactive
same,Potency,[5],inactive
same,Potency,[6],inactive
same,Potency,[7],inactive
same,Potency,[8],inactive
same,Potency,C33A,inactive
same,Potency,CAOV3,inactive
same,Potency,CASKI,inactive
same,Potency,Es-2,inactive
same,Potency,HeLa,inactive
same,Potency,Hek293T,inactive
same,Potency,JEG-3,inactive
same,Potency,OV90,inactive
same,Potency,Tov-21-G,inactive
same,Potency,Tov112D,inactive
CC1CCN(C(c2ccc(F)cc2)c2ccc(C(C)C(=O)O)cc2-c2ccc(C(F)(F)F)cc2)CC1 (centres undefined),Potency,[1],3.16 µM (active)
same,outcome,[2],inactive
same,Potency,[10],14.5 µM (active)
same,Potency,[9],11.5 µM (active)
same,Potency,[3],inactive
same,Potency,[4],inactive
same,Potency,[5],inactive
same,Potency,[6],inactive
same,Potency,[7],inactive
same,Potency,[8],inactive
same,Potency,C33A,inactive
same,Potency,CAOV3,inactive
same,Potency,CASKI,inactive
same,Potency,Es-2,inactive
same,Potency,JEG-3,inactive
same,Potency,OV90,inactive
same,Potency,Tov-21-G,inactive
same,Potency,Tov112D,inactive
CNC(=O)c1cccc2cc(Oc3ccnc4cc(OCC5(N)CC5)c(OC)cc34)ccc12,Potency,[1],inactive
same,outcome,[2],inactive
same,Potency,[10],14.8 µM (active) and 20.6 µM (active)
same,Potency,[9],10.5 µM (active) and 23.1 µM (active)
same,Potency,[3],inactive
same,Potency,[4],inactive
same,Potency,[5],inactive
same,Potency,[6],inactive
same,Potency,[7],inactive
same,Potency,C33A,inactive
same,Potency,CAOV3,inactive
same,Potency,CASKI,inactive
same,Potency,Es-2,inactive
same,Potency,HeLa,inactive
same,Potency,Hek293T,inactive
same,Potency,JEG-3,inactive
same,Potency,Tov-21-G,inactive
same,Potency,Tov112D,inactive
C[C@@H](c1nc(-c2ccc(C#N)cc2)cs1)[C@](O)(Cn1cncn1)c1cc(F)ccc1F,Potency,[1],inactive
same,outcome,[2],inactive
same,Potency,[10],8.17 µM (active)
same,Potency,[9],11.5 µM (active)
same,Potency,[3],inactive
same,Potency,[5],inactive
same,Potency,[6],inactive
same,Potency,[7],inactive
same,Potency,[8],inactive
same,Potency,C33A,inactive
same,Potency,CAOV3,inactive
same,Potency,CASKI,inactive
same,Potency,Es-2,inactive
same,Potency,HeLa,inactive
same,Potency,Hek293T,inactive
same,Potency,JEG-3,inactive
same,Potency,OV90,inactive
same,Potency,Tov-21-G,inactive
same,Potency,Tov112D,inactive
